Compound: CCc1cnn2c(NCc3ccc[n+]([O-])c3)cc(N3CCCC[C@H]3CCO)nc12 [dinaciclib]
Assay: cell viability remaining relative to DMSO control; higher = less cytotoxic (more viable cells)
Conditions: 100 nM; 24 h
Method: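 Solid tumor cell lines were treated with dinaciclib (100 nM) for 24 hr. Viability was measured by CellTiter-Glo ATP luminescence and expressed as % of DMSO-treated control wells (mean of 2-6 plates, triplicate wells per plate).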

| Target | cell viability remaining |
| --- | --- |
| EN | 51.9% |
| H446 | 51.2% |
| VCAP | 37.8% |
| H23 | 41.9% |
| OVISE | 94.6% |
| MALME3M | 54.4% |
| EFO21 | 93.6% |
| OVCAR8 | 104% |
| COV362 | 81% |
| SH4 | 64.5% |
| MESSA | 33.4% |
| SCC25 | 20.5% |
| H441 | 73.4% |
| HS839T | 97.6% |
| OE33 | 51.6% |
| G361 | 4.9% |
| H1793 | 91.3% |
| DV90 | 56.2% |
| CHL1 | 3.1% |
| SNU1 | 50.8% |

| Target | cell viability remaining |
| --- | --- |
| H522 | 80.6% |
| HS695T | 72.9% |
| DAOY | 23.4% |
| A101D | 33.9% |
| SKMEL31 | 66.9% |
| H2228 | 36.4% |
| JIMT1 | 66.2% |
| HEC151 | 39% |
| HS895T | 92.4% |
| SW1417 | 83.7% |
| KLE | 91.8% |
| D283MED | 43% |
| SNU16 | 52.2% |
| H1437 | 41.9% |
| HCC1428 | 19.7% |
| OE19 | 77.7% |
| HEC1A | 49% |
| H526 | 16.7% |
| RPMI7951 | 45.3% |
| H747 | 73% |
